Source: PubChem BioAssay
This is one part of a sample in which hits are shown more often than they occur.
KDM5B inh = inhibitors of human KDM5B histone demethylase | KDM5B demethylase, FDH-coupled NADH fluorescence (FDH is formaldehyde dehydrogenase) | Potency, µM (highest dose often 57.7 µM), usual class: inhibitors | hit rate 2.6% among 220,000 | AID 1347165; active = well fitted inhibition curve with a large enough effect; also: nearly all actives have a fitted effect of over 70% in size
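Inhibition is measured as reduced NADH fluorescence generation from FDH coupling to formaldehyde release. Truncated KDM5BΔAP at 200 nM final acts on H3K4me3 peptide (12.5 µM in substrate mix) in pH 7.5 HEPES buffer with Tween-20, 30 min, room temperature.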
Large screens that a line does not name were inactive; ! = a repeat was not active.

c1ccc(-c2csc(C34CC5CC(CC(C5)C3)C4)n2)cc1	none
O=S(=O)(NC[C@H]1OC[C@@H](NCc2cccnc2)[C@@H]1O)c1ccccc1	none
CS(=O)(=O)N[C@H]1C[C@H]2C(=O)Nc3ccc(-c4cccc(C(F)(F)F)c4)cc3C(=O)N2C1	none
CCN(CC)C(=O)c1c(C)sc2ccn(Cc3ccc(F)cc3)c(=O)c12	KDM5B inh 25.1µM
COc1ccc(-c2nn(-c3ccccc3)cc2CN2CCC(CO)CC2)c(F)c1	none
CCN(Cc1ccc(C)o1)C(=O)c1ccc2nc(-c3ccc(F)cc3)cn2c1	KDM5B inh 28µM
CC(C)S(=O)(=O)N1CCC(Nc2cccnc2)C1 (stereo not given)	KDM5B inh 8.9µM
COC(=O)CNc1ccccc1	none
CCN(Cc1nccn1C)C(=O)c1cc(-c2cnc(N)nc2)nc2c(C)cccc12	KDM5B inh 28µM
O=C(Nc1cccc(CN2CCOC2=O)c1)N1CCCCCCC1	none
O=C(c1ccc2c(c1)OCO2)N1CCn2c(nnc2C2CCCNC2)C1 (stereo not given)	none
COCCNC(=O)c1c(C)sc2ccn(Cc3ccc(F)cc3)c(=O)c12	none
CCC1Oc2ccc(NC(=O)COC)cc2CN(Cc2cc(F)cc(F)c2)C1=O (stereo not given)	none
Cn1cc(-c2cnc(Nc3cccnc3)c3c2CCO3)cn1	none
c1cc(-c2noc([C@@H]3Cc4nc[nH]c4CN3CC3CCCCC3)n2)ccn1	KDM5B inh 35.5µM
O=C(N[C@H]1CO[C@H]2[C@@H]1OC[C@@H]2Nc1nccc(C2CCCC2)n1)c1ccccc1	none
Cc1ccc(CN2CCCC(C(=O)N3CCN(c4ccccn4)CC3)CCNC(=O)CC2)s1 (stereo not given)	KDM5B inh 28µM
Cc1cc(S(=O)(=O)N2CCCC2)ccc1OCC(=O)Nc1ccccc1Oc1ccccc1	none
O=C(Nc1ccc2oc(-c3cccnc3)nc2c1)c1ccc(Cl)c(Cl)c1	none
CC(=O)Nc1ccc(NC(=O)COC(=O)c2ccccc2Sc2ccccc2C#N)cc1	none
CC(=O)c1ccc(NC(=O)C2(c3ccccc3)CCCC2)cc1	none
Cn1c(SCC(=O)c2ccc3c(c2)NC(=O)CO3)nnc1-c1ccncc1	none
S=C(NCCc1ccccc1)Nc1ccccc1I	none
O=C(Cn1ccn2nc3c(c2c1=O)CCCCC3)Nc1cc(F)ccc1F	KDM5B inh 28µM
O=C1Cc2cc(S(=O)(=O)N3CCN(C(=O)Nc4ccccc4F)CC3)ccc2N1	none
CS(=O)(=O)c1ccc(F)c(NC(=O)CCCc2cccs2)c1	none
Cc1nc(-c2ccccc2)sc1CCNC(=O)C(=O)Nc1ccc2c(c1)OCCO2	none
C[C@@H]1CN(C(=O)c2ccc3c(c2)NC(C)(COCC2CC2)CO3)C[C@H](C)O1 (stereo not given in full)	none
C=CCn1c(SCc2ccc(Cl)cc2)nc2c1c(=O)n(C)c(=O)n2C	none
COc1ccc(CNC(=O)C[C@@H]2c3nc(NC(=O)c4cccs4)sc3C[C@@H]3[C@](C)(CO)[C@H](O)CC[C@]32C)cc1	KDM5B inh 25.1µM
CC(C)Nc1cc(N2CCN(Cc3ccccc3F)C(CCO)C2)ncn1 (stereo not given)	none
Cc1ccccc1-n1nnc(C(=O)NC2CCCC2)c1N	none
COc1ccc(NC(=O)CNC(=O)Cc2ccccc2)cc1	none
CC(C)Oc1ccc(CNC(=O)Cn2ncn3nc(-c4cccs4)cc3c2=O)cc1	none
CCOCC1(C)COc2ccc(C(=O)N(C)c3ccccc3)cc2N1 (stereo not given)	none
CCn1c(SCc2nnc(C)o2)nc2sc(C)c(C)c2c1=O	none
Clc1ccc(-c2nnc([C@H]3CCN(Cc4ccccc4)C3)o2)cc1	none
CC(C)CCN(C1CCOCC1)C1CCN(S(=O)(=O)c2cccnc2)CC1	none
O=C(NCc1cccc(Cl)c1)C1CCN(c2ncnc3nc[nH]c23)CC1	none
COc1ccc2nc(-n3ncc4c3NC(=O)CC4c3cc(OC)c(OC)c(OC)c3)sc2c1 (stereo not given)	none
NC1CCc2nn(CC(=O)N3CCc4ccccc43)c(=O)n2CC1 (stereo not given)	none
O=C(c1cscn1)N1CCCC2(COc3ccccc3[S+](=O)([O-])N2)C1 (stereo not given)	none
N#Cc1c(SCCN2CCCC2)nc(N2CCCC2)c2c1CCCC2	none
CCN(CC(=O)NCc1ccc(F)cc1)C(=O)c1ccc(C)o1	none
COc1ccccc1-c1cc(NC(=O)C(C)OCC2CC2)n[nH]1 (stereo not given)	none
Cc1ccc(-c2cc(C3CCN(C(=O)c4ccncc4)CC3)[nH]n2)cc1	none
O=C(NCc1ccc(F)cc1)c1nc(-c2ccsc2)c2ccccn12	KDM5B inh 25µM
CSc1ccc(NC(=O)c2cc3c(N4CCSCC4)nc(C)cn3n2)cc1	none
COc1ccc(Cn2c(C3CCN(C(=O)c4ccc(F)c(Cl)c4)CC3)n[nH]c2=O)cc1	none
COCCN1C(=O)C(=O)/C(=C(/O)c2ccc(OC)cc2C)C1c1ccncc1 (stereo not given)	none
CCCNC(=O)CN(C)C(=O)c1cc2ccccc2n1CC	none
Cc1nc(-c2c3n(c(=O)n(CC(=O)Nc4cccc(Cl)c4C)c2=O)CCCC3)no1	none
COc1ccc(-c2nn(-c3ccccc3)cc2CN2CCC(C#N)CC2)c(F)c1	none
CCn1c2c(c(=O)n1-c1ccccc1)CCN(C(=O)c1ccc(Cl)cc1)C2	none
c1cnc2nc(-c3ccsc3)[nH]c2c1	KDM5B inh 32µM!
Cc1cnc(C)c(N2CCC(COc3cnc4c(ccn4CC(N)=O)c3)CC2)n1	KDM5B inh 35.5µM
O=C1C(OCC2CC2)C2(CCOCC2)N1C1CCNCC1 (stereo not given)	none
CC1(COc2cccnc2)COc2ccc(C(=O)NCCc3ccccc3)cc2N1 (stereo not given)	KDM5B inh 35µM
O=C(NC1CCCCC1)N1Cc2[nH]cnc2C[C@H]1c1nc(-c2ccccc2)no1	none
O=C(NC1CC(c2nnc(CO)n2C2CC2)C1)c1csc(-c2ccccc2)n1 (stereo not given)	none
CCCCOCCCNC(=O)Cn1nc(C)c2ccccc2c1=O	none
C=CCNC(=O)N[C@H]1CO[C@H]2[C@@H]1OC[C@@H]2Nc1nccc(-c2ccccc2OC)n1	KDM5B inh 28.2µM
COc1ccccc1-c1nc2nccc(-c3ccc4c(c3)OCCCO4)n2n1	KDM5B inh 14µM
O=C(CCC1CCCN(c2ncccn2)C1)N1CCN(c2ccccn2)CC1 (stereo not given)	none
Cn1ccnc1-c1ccc(N2CC[C@@]3(O)CCN(S(C)(=O)=O)C[C@H]3C2)nn1	KDM5B inh 31.6µM
CCOc1ccc(C(C)=O)c2ccccc12	none
CCS(=O)(=O)N(Cc1c(F)cccc1Cl)c1c(C)n(C)n(-c2ccccc2)c1=O	none
CCOCCCNC(=O)N1CC(Oc2ccc(-c3nc(-c4ccccc4)no3)cc2)C1	none
Cc1ccc(NC(=O)Nc2ccccc2)c(=O)n1CC(=O)N1CCN(c2ccccc2)CC1	KDM5B inh 28.2µM
Cc1cc(C)cc(NC(=O)CCc2ncc(-c3ccc(Cl)cc3)o2)c1	none
CN(Cc1cccc(C(F)(F)F)c1)Cc1nc(-c2ccccc2)no1	none
Cc1ccc(C(C=O)C=O)cc1	none
COc1ccccc1CNC(=O)C1(c2ccc(NC(C)=O)cc2)CCCCC1	none
O=C(Nc1nccs1)c1ccc2c(c1)OCCN(CCC(F)(F)F)C2	none
Cc1cc(OCCN(C)C)c(C)c2c1CC[C@@H]([C@H](C)C(=O)NCc1ccccc1)C2	none
CCN(CC)C1CCOC2(CCN(C(=O)C(C)C)CC2)C1 (stereo not given)	none
Cc1noc(-c2cccn3c(CNC(=O)c4cccc(Cl)c4)nnc23)n1	KDM5B inh 14µM
O=C(Nc1ccc(-c2nc3ccccc3o2)cc1)c1cccc([N+](=O)[O-])c1	none
COc1ccccc1N1CCN(C(=O)C[C@@H]2O[C@H](CNC(=O)c3ccc(N(C)C)cc3)[C@@H](O)[C@H]2O)CC1	none
CCCOc1nccnc1NC1CCN(C(=O)c2ccsc2)CC1	KDM5B inh 28µM
Cc1ccc(-c2ccc(CCC(=O)Nc3nnc(C)s3)o2)cc1	none
